D2 ag-1 = agonists of human D2 dopamine receptor (beta-arrestin). P14416. DiscoveRx PathHunter D2 beta-arrestin, luminescence, 90 min; 100% = 57 uM dopamine signal. activation, % (test concentration not listed). actives 0.084% (n = 360,000); in the data active = activation above about 40%; inconclusive = between about 15% and that limit
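Agonist mode: compounds alone added to overnight-plated D2 PathHunter cells for 90 min at 37 C, with 57 uM final dopamine (EC100) defining full response. Beta-arrestin recruitment detected by chemiluminescent reagent, read after 1 h at ambient temperature.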
D2 antag = D2 dopamine receptor (human) antagonism | inhibition, % at 10 µM | actives 2% (n = 340,000) | AID 485344 | HEK293 TREx D2 cells, calcium flux, dopamine EC80 | P14416; in the data active = inhibition above about 30%; inactive = below that, where a call was filed
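Calcium flux kinetic readout in an inducible HEK293 TREx D2 line plated overnight at 30 C. After 180 s compound exposure, an EC80 dopamine challenge follows with another 180 s kinetic read to detect antagonism.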
D2 ag-2 = agonists of human D2 dopamine receptor; P14416; HEK293 T-REx D2 cells, calcium flux agonist mode; activation, % at 2 µM; actives 0.53% (n = 340,000); AID 485358;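 active = activation over 3 SD above normal in the single-dose calcium agonist read, cut at about 30% in these data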
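Tetracycline-induced HEK293 T-REx cells with force-coupled D2 receptor, plated overnight at 30 C, loaded with no-wash calcium dye. After a 10 s baseline, compound was pin-added and calcium flux read kinetically for 180 s; calcium rises flagged agonists.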
D2 PAM-1 = positive allosteric modulators of human D2 dopamine receptor. P14416. HEK293 T-REx D2, calcium flux, EC20 dopamine potentiation. potentiation, % at 10 µM. actives 0.34% (n = 340,000). AID 485347;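 active = potentiation over 3 SD above the plate norm, cut at about 30% in these data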
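Primary screen. Calcium kinetics in induced HEK293 T-REx D2 cells: compound pre-addition 180 s, EC20 dopamine, 180 s more.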
D2 PAM-2 = potentiates the human D2 dopamine receptor allosterically. AID 624464. DiscoveRx D2 beta-arrestin cells, luminescence, 90 min; 100% = 57 uM dopamine signal. P14416. actives 0.23% (n = 360,000). potentiation, % (no concentration beside the values); in the data active = potentiation above about 50%; inconclusive = mostly about 30% to 49%
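D2 cells co-treated with compound plus 50 nM dopamine (EC20) for 90 min at 37 deg C to detect potentiation. Beta-arrestin recruitment was read as enzyme-fragment luminescence after 1 h at ambient temperature. Full response was set by 57 uM dopamine.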
D3 ag = activates human D3 dopamine receptor beta-arrestin recruitment | actives 4% (n = 2,300) | AID 720506 | shares compounds with D2 ag-2 | DiscoveRx D3 beta-arrestin cells, luminescence, 90 min | Potency, µM (highest dose often 76.9 µM), hits mostly activators; note: nearly all actives have a fitted effect of over 70% in size
Target sequence (P35462 whole entry, looked up): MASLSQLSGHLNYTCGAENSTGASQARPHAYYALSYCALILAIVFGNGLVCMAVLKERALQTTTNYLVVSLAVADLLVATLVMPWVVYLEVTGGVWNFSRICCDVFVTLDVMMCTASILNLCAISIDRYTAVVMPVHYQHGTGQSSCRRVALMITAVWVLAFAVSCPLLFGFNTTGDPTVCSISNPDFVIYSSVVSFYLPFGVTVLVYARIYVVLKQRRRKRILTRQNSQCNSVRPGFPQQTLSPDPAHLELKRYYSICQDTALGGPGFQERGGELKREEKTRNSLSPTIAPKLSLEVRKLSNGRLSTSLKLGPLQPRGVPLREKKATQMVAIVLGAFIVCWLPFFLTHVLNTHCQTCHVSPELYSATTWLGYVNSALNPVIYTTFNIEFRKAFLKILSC
D2 ag-3 = counter-screen for D3 agonists: human D2 dopamine receptor agonism; DiscoveRx PathHunter D2 beta-arrestin, luminescence, 90 min; response scale: percent relative to full dopamine signal; Potency, µM (top dose mostly 76.9 µM), actives largely listed as activators; shares compounds with D2 ag-2; actives 5.9% (n = 2,300); note: nearly all actives have a fitted effect of over 70% in size
Hits are given with their value; . = inactive; ? = inconclusive; / = no result given. This is a sample that favours compounds with a hit; in the whole collection about 2.4% have one here. Unless noted, calls come from the whole dose curve; as a rule, active = well fitted activation curve with a large enough effect; inconclusive = small, poorly fitted or top-dose-only effect; inactive = flat fitted curve, though single readings scatter.

SMILES	D2 ag-1	D2 antag	D2 ag-2	D2 PAM-1	D2 PAM-2	D3 ag	D2 ag-3
O=C(NNC(=O)c1n[nH]c2ccccc12)c1ccccc1	.	.	.	.	.	/	/
O=C(c1ccc([N+](=O)[O-])o1)N1CCN(Cc2ccccc2)CC1	.	.	.	.	.	/	/
CC(CN1CCC(O)CC1)c1ccccc1 (stereo not given)	.	.	.	.	.	/	/
Cc1cccc(OCC(=O)Nc2nonc2-c2ccc(Br)cc2)c1C	/	/	.	.	/	/	/
Brc1ccc(-c2nc3ccccn3c2Nc2ccc3c(c2)OCCO3)o1	/	/	.	.	/	/	/
O=[N+]([O-])c1ccc(Cl)c(S(=O)(=O)Nc2ccc(-c3ccc(N4CCOCC4)nn3)cc2)c1	.	.	.	.	.	/	/
O=C(c1ccc(NS(=O)(=O)c2ccc(Cl)c(Cl)c2)cc1)N1CCOCC1	.	.	.	.	.	/	/
COc1ccc(C)cc1NC(=O)CCN1CCN(c2ccccc2F)CC1	.	79.8	73.8	.	.	.	?
COCC1CCN(Cc2c(C(=O)N3CCN(C4CCCCC4)CC3)nc3ccccn23)C1 (stereo not given)	.	.	.	.	.	/	/
CCN1CCC2(CC1)C(C#N)=C(N)Oc1c2sc2nc(C)cc(C)c12	.	53.2	66.7	.	.	.	.
Cc1cc(C)cc(NC(=O)C2CCN(S(=O)(=O)c3ccc4c(c3)oc(=O)n4C)CC2)c1	/	/	.	/	/	/	/
O=c1[nH]cnc2sc3c(c12)CCN(Cc1ccccc1)C3	?	.	62.4	.	.	.	.
COc1ccc2ccccc2c1CN1CCN(C(=O)c2ccccc2)CC1	.	.	.	.	.	/	/
O=C(CCS(=O)(=O)c1ccccc1)NNC(=O)COc1ccc(F)cc1	.	/	/	/	.	/	/
CC(C)Sc1ncnc2c1oc1ccccc12	.	.	.	.	.	.	.
COC(=O)Cc1ccc(NC(=S)N2CCN(c3cccc(O)c3)CC2)cc1	.	.	44	.	.	28µM	?
c1ccc(N2CCN(Cc3cnc(N4CCOCC4)s3)CC2)cc1	.	38.3	63.0	.	.	.	?
COc1cc(/C=C(/C#N)c2nc3ccccc3[nH]2)ccc1OCC(=O)Nc1ccccc1C	.	.	.	.	.	/	/
Cc1ccc(C(=O)Nc2nc(-c3ccccc3)c(-c3ccccc3)o2)cc1	.	.	.	.	.	/	/
Cc1ccccc1NC(=O)COc1coc(CN2CCN(Cc3ccccc3)CC2)cc1=O	.	.	74	.	.	.	.
COc1cc(NC(=O)NCCn2nnc3cc(S(=O)(=O)N(C)C)ccc32)cc(OC)c1	/	/	.	.	/	/	/
CCC(=O)N1CCc2cc(S(=O)(=O)CCC(=O)NCCc3ccccc3)ccc21	.	.	.	.	.	/	/
Cc1ccc(Cl)c(OCC(=O)Nc2ccc3c(c2)OCCO3)c1	.	.	.	.	.	/	/
COc1ccccc1N1CCN(CC(=O)Nc2c(C)n[nH]c2C)CC1	.	53.4	67.2	.	.	.	.
Cc1ccc2nc(N3CCN(C(=O)C4COc5ccccc5O4)CC3)sc2c1 (stereo not given)	/	/	.	.	/	/	/
SMILES	D2 ag-1	D2 antag	D2 ag-2	D2 PAM-1	D2 PAM-2	D3 ag	D2 ag-3
CC1(C)OC(=O)C=C[C@]2(C)[C@H]3CC[C@@]4(C)[C@H](C(=O)O)OC(=O)[C@H]5O[C@]54[C@]3(C)C(=O)C[C@@H]12	.	.	.	.	.	.	.
Nc1nnc(SCC(=O)Nc2nccs2)s1	.	.	.	.	.	/	/
O=C(O)[C@@H]1[C@H]2C[C@H]3c4[nH]c5ccccc5c4CCN3C[C@@H]2CC[C@@H]1O	.	68.0	40.9	.	.	.	?
COc1ccccc1NC(=O)Cn1c(=O)n(-c2ccccc2Cl)c(=O)c2sc3ccccc3c21	/	/	.	.	/	/	/
CCCC(=NCCc1c(C)[nH]c2ccccc12)C1=C(O)CC(c2ccccc2)CC1=O (stereo not given)	.	.	.	.	.	/	/
CCCSCCCNC(=O)c1ccccc1NC(=O)C1=CSCCO1	.	.	.	.	.	.	.
CCOC(=O)/C=C/C(=O)Nc1ccccc1-c1ccccc1NC(=O)/C=C/C(=O)OCC	.	.	.	.	.	/	/
O=C(C1CC1)N1CCc2cc(Br)cc(S(=O)(=O)N3CCN(c4ccccc4)CC3)c21	/	/	.	.	/	/	/
O=C(CCSc1ccc(F)cc1)NNC(=O)c1ccccc1Cl	.	.	.	.	.	.	.
COc1c(F)c(F)c(C(=O)O)c(Nc2ccc(C)cc2)c1F	.	.	.	.	.	/	/
CC(Oc1ccccc1)C(=O)NC1CCCCCCC1 (stereo not given)	.	.	.	.	.	/	/
NC(=O)CSc1nccn1Cc1ccccc1	.	44.8	.	.	.	.	.
COc1ccc(C(=O)N2CCC(N3CCN(c4ccccc4)CC3)CC2)cc1OC	.	.	41	.	.	.	.
COc1ccccc1CNc1nc(-c2ccco2)nn1S(=O)(=O)c1ccc2ccccc2c1	/	/	.	.	/	/	/
CN(CCNC(=O)C1CCN(S(=O)(=O)N2CCOCC2)CC1)CCc1ccccc1	.	.	55.1	.	.	.	.
Cc1ccc(CN2CCN(c3ccccc3)CC2)o1	?	70	49	.	.	.	?
O=C(CCN1CCN(S(=O)(=O)c2ccc(Cl)cc2)CC1)Nc1ccccc1F	.	.	.	.	.	/	/
O=C(NN1C(=O)c2cc(Br)ccc2NC1c1ccccc1Cl)c1ccncc1 (stereo not given)	.	/	/	/	.	/	/
CCCNC(=O)C1(C)CCN(C(=O)c2ccccc2OC)C1 (stereo not given)	.	/	/	/	.	/	/
COc1ccccc1OCCNC(=O)CCNC(=O)c1ccccc1OC	.	.	.	.	.	.	.
CCOc1ccc(CN2CCN(C(=O)c3ccco3)CC2)cc1	54	/	/	/	57	?	4.5µM
CCOC(=O)c1ccc(Nc2c(-c3cccc(O)c3)nc3nc[nH]n23)cc1	/	/	.	.	/	/	/
COc1cc2c(cc1OC)C(=Cc1ccc(N(C)C)cc1)C=C2	.	/	/	/	.	/	/

Screening data from PubChem.
